Assay outcomes: PubChem, The Scripps Research Institute Molecular Screening Center
A selection: hits, their analogues and other compounds. The true share with any hit is near 1.1%.
PKA-R1A activ: activators of PKA-R1A complex; P00514+P68181; PKA-R1A dissociation, Cy5-IP20 fluorescence polarization; scaled: DMSO 0%, 113 µM cGMP 100%; activation, % at 11.4 µM; 0.083% of 340,000 active; AID 504707;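 active = percent activation above the mean of all tested compounds plus 3 SD, cut at about 19% in these data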;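 note: higher means more PKAc released from R1A so a rise in polarization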
PKA-R2B activ: activators of human PKA-R2B complex; AID 504700; activation, % at 11.4 µM; PKA-R2B holoenzyme dissociation, Cy5-IP20 fluorescence polarization; R2B truncated from residue 108, S112A mutant; 0% DMSO only, 100% 113 µM cGMP; 0.079% of 340,000 active;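 active = activation above a cutoff set at the mean over all compounds plus 3 SD, cut at about 18% in these data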;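 note: higher means more holoenzyme dissociation and a rise in polarization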
Target sequence (P31323 whole entry, looked up, other chains not shown, the tested form may be a part): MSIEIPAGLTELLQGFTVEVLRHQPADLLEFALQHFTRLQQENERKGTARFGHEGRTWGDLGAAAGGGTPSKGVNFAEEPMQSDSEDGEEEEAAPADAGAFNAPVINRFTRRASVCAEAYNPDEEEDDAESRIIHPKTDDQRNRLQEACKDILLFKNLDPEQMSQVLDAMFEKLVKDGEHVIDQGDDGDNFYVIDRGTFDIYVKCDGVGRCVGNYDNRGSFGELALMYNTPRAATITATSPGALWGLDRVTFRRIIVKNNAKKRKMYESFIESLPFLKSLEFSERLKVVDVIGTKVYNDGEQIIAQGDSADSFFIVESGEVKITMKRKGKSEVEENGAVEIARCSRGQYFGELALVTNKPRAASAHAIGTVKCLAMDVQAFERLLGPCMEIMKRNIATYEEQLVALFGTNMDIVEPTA
bovine MsrA act: activators of bovine methionine sulfoxide reductase A. purified bovine MsrA, absorbance read-out. activation, % at 10.6 µM. 0.3% of 360,000 active. AID 602163; in the data active = activation above about 7.5%
MsrA inhibitor: inhibits bovine methionine sulfoxide reductase A | purified bovine MsrA, absorbance read-out | inhibition, % at 15.5 µM | 0.75% of 360,000 active | AID 651718; in the data active = inhibition above about 4.5%
MsrA act confirm: bovine methionine sulfoxide reductase A activation confirmed. shares compounds with bovine MsrA act. purified bovine MsrA, absorbance read-out. activation, % at 10.6 µM. 12% of 1,000 active; in the data active = activation above about 4%;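 note: enzyme coupled to thioredoxin and thioredoxin reductase with NADPH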
Hits are given with their value; 0 = inactive; - = no result shown; ! = a repeat was not active.

SMILES	PKA-R1A activ	PKA-R2B activ	bovine MsrA act	MsrA inhibitor	MsrA act confirm
CC1(C)Cc2c(sc(NC(=O)COc3ccc(Cl)cc3)c2C(N)=O)C(C)(C)N1	0	0	12	0	0
CC(=O)Nc1nc(-c2ccc(Cl)cc2)nc(C)c1C(C)=O	0	0	8.9	0	0
O=C(c1ccco1)N1CCN(CCCCOc2ccc(F)cc2)CC1	0	0	9.4	0	0
COC(=O)c1cc(-c2ccc(Br)cc2)c2c(=O)n(C)c(=O)n(C)c2n1	0	0	0	0	-
CO[C@@H]1[C@H](O)CC[C@]2(O)CN(c3ccc(F)cc3)[C@](C)([C@H](O)CC=C(C)C)[C@@H]12	-	-	-	0	-
CCOC(=O)C1(C)CCN1C(=O)COc1ccc(C(C)(C)C)cc1 (stereo unspecified)	-	-	8.2	0	0
CCc1nnc(N/N=C\c2ccc(OC(C)=O)c(OC)c2)n1N	0	0	12	0	0
C=CCOc1ccc(Oc2cc(C)nc(SC)n2)nn1	0	0	13	0	0
C=CCn1c(C)nnc1SCC(=O)N1CCN(S(=O)(=O)c2ccccc2)CC1	0	0	0	0	-
COc1cccc(-c2nc(N3CCCC3)c3ccccc3n2)c1O	0	0	0	0	-
CCN(CC)S(=O)(=O)c1ccc(NC(=O)CNC2CCCCC2)cc1	0	0	8.4	0	0
N#C/C(=C(/O)COC(=O)c1ccc(O)cc1)c1nc2ccccc2[nH]1	0	0	0	0	-
CCOC(=O)C1=CCN(S(=O)(=O)c2ccc(Br)cc2)C1c1ccc(F)cc1 (stereo unspecified)	-	-	-	0	-
CC1=C(C(=O)Nc2cc(C)ccc2C)C(c2cccs2)NC(=S)N1 (stereo unspecified)	0	0	8.2	0	0
S=c1[nH]nc(Nc2cccc(Cl)c2)s1	0	0	0	0	-
COC(=O)[C@]12C[C@H](CC(=O)N3CCOCC3)C(=O)N(Cc3ccc4c(c3)OCO4)C1=C[C@H](C(C)(C)C)O[C@@H]2C	-	-	-	0	-
CSc1oc(-c2ccccc2)nc1S(=O)(=O)c1ccc(C)cc1	0	0	8.0	0	0
C[C@H]1[C@H](c2ccccc2)Oc2cccc(NCCc3ccccc3)c2S(=O)(=O)N1Cc1cccc(Cl)c1	-	-	-	0	-
c1ccc(SSc2ccccn2)nc1	0	0	11	-	7.5
O=C(CN1C(=O)S/C(=C\C=C\c2ccccc2)C1=O)NC1CCS(=O)(=O)C1 (stereo unspecified)	0	0	0	0	-
COC(=O)CC#C[C@@H](C)[C@H](NS(=O)(=O)c1ccc(C)cc1)C(C)(C)C	-	-	-	0	-
COc1ccc(S(=O)(=O)Nc2ccc(O)c(Sc3ncn[nH]3)c2)cc1	0	0	0	0	-
O=Nc1c(O)c2ccccc2c2ccccc12	0	0	20	0	13
CS(=O)(=O)Nc1ccc(C(=O)NCCSCc2ccccc2)cc1	0	0	0	0	-
O=C(CCCn1c(=S)[nH]c2cc3c(cc2c1=O)OCO3)N1CCN(c2ccccn2)CC1	0	0	18	0	0
SMILES	PKA-R1A activ	PKA-R2B activ	bovine MsrA act	MsrA inhibitor	MsrA act confirm
O=c1c2ccc([N+](=O)[O-])cc2ncn1CCOc1cccc(Br)c1	0	0	7.8	0	0
O=C1CN(C(=O)/C=C/c2cc(Br)ccc2F)CCN1	0	0	0	0	-
Cn1nnnc1SCC(=O)N1CCc2ccccc21	0	0	17	0	0
CCC(=O)N1CCc2cc(Br)cc(S(=O)(=O)CCC(=O)NCc3ccco3)c21	0	0	14	-	0
COc1cc2c(NCCCCCCO[N+](=O)[O-])ncnc2c(OC)c1OC	-	-	-	0	-
CS(=O)(=O)Nc1ccc(C(=O)NCCSCc2c(F)cccc2Cl)cc1	0	0	8.3	0	0
Cc1ccc(OCC(=O)Nc2sc3c(c2C#N)CC(C)(C)NC3(C)C)cc1	0	0	0	0	-
O=C1C(Nc2ccc(O)cc2)=C/C(=N/S(=O)(=O)c2cccs2)c2ccccc21	0	0	9.9	49	7.9
O=C(CCN1CCN(C(=O)c2ccco2)CC1)Nc1ccc(F)cc1	0	0	0	0	-
CCOC(=O)[C@]12CCC=C1N(Cc1ccco1)C(=O)[C@H](CC(=O)N1CCN(C(=O)c3ccco3)CC1)C2	-	-	0	0	-
Cc1cc(N2CCN(C(=O)OC(C)(C)C)C[C@H]2C)ccc1Br	-	-	-	0	-
CN1C(=O)CC2(C)C1=CCc1scnc12 (stereo unspecified)	-	-	0	0	-
Cc1nnc(SCCC#N)n(CCC#N)c1=O	0	0	9.2	0	0
Cc1ccc(C2(C)NC(=O)N(CC(=O)Nc3ccc4c(c3)OCO4)C2=O)cc1 (stereo unspecified)	0	0	11	0	0
CC1=C(C(=O)OC2CCCCCCC2)C(c2cccc(O)c2)NC(=O)N1 (stereo unspecified)	0	0	8.9	0	0
CCCC/C(O)=C1\C(=O)CC(C)(C)CC1=Nc1ccccc1OC	0	0	8.7	0	0
CC(O)(CS(=O)(=O)Cc1ccccc1)C(=O)Nc1ccc(C(F)(F)F)cc1 (stereo unspecified)	0	0	0	0	-
CN(C)CCNC(=O)c1cccc(-c2cnc3c(NC=O)cc(-c4ccc(S(C)(=O)=O)cc4)cn23)c1	-	-	8.0	0	0
COc1ccccc1/C=C/C=C1N=C(/C=C/c2ccc(Cl)cc2)OC/1=O	0	0	0	0	-
COC(=O)Cn1nnc(N2CCOCC2)n1	-	-	8.0	0	0
Cc1ccc(C(=O)OCC(=O)NC2CCCCC2)cc1S(=O)(=O)N1CCCCC1	0	0	8.4	0	0
Cc1cc(NC(=O)c2ccc(Cl)cc2)n(CCOC(=O)c2ccc(Cl)cc2)n1	0	0	9.1	0	0
Cn1cc(/C=C/C(=O)c2ccccc2)c2ccccc21	0	0	9.1	0	0
COc1ccccc1CNC(=O)CCCn1nc(C)c2c(C)n(-c3ccccc3)nc2c1=O	0	0	12	0	0
S=c1nc(-c2cccc(Br)c2)[nH][nH]1	0	0	9.8	0	6.1
SMILES	PKA-R1A activ	PKA-R2B activ	bovine MsrA act	MsrA inhibitor	MsrA act confirm
COc1cc(OC)cc(C(=O)/C=C2\Sc3ccccc3N2C)c1	0	0	0	0	-
CC(C)(C)c1ccc(S(=O)(=O)N2CCN(C(=O)C(=O)c3cccc(C(F)(F)F)c3)CC2)cc1	-	-	-	0	-
Cc1nc(C)c(C(=O)N/N=C/c2c[nH]c3ccccc23)s1	0	0	0	-	-
COC(=O)[C@]12C[C@H](CC(=O)N3CCN(C(=O)C4CC4)CC3)C(=O)N(Cc3ccc4c(c3)OCO4)C1=C[C@H](COCc1ccccc1)O[C@@H]2C	-	-	-	0	-
Cn1ccnc1SCCC#N	0	0	0	0	-
CCNC(=O)N1CCN(c2ccc(N3CCN(Cc4ccccc4)[C@H](C)C3)c(C)c2)[C@@H](C)C1	-	-	-	0	-
CN(C)C(=O)c1cccc(-c2cc(NC=O)c3ncc(-c4ccc(F)c(Cl)c4)n3c2)c1	-	-	9.3	0	0
CS(=O)(=O)c1ccc(C(=O)Nc2ccc(S(=O)(=O)N3CCCCC3)cc2)cc1	0	0	15	0	0
